hNpr1 antagonist – antagonists of human natriuretic peptide receptor Npr1; HEK293 hNpr1 GloSensor cGMP, ANP-stimulated luminescence; Potency, µM (highest dose often 46.3 µM), without a hit: at the top dose activity change, negative = inhibition, usual class: inhibitors; P16066; actives 1.6% (n = 76,000); calls by dose curve; further: nearly all actives have a fitted effect of over 60% in size
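HEK293 cells stably expressing human Npr1 and cGMP GloSensor pGS-40F, loaded 2 h with 2% GloSensor reagent, given compound 30 min at room temperature. Luminescence read before and 20 min after 0.1 nM hNppA.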
3T3 cytotox – NIH 3T3 cell cytotoxicity. NIH 3T3 viability, CellTiter-Glo ATP luminescence, 48-72 h. Potency, µM (doses to about 96.7 µM), without a hit: at the highest dose activity change, negative = cytotoxicity, hits mostly inhibitors. actives 4.3% (n = 94,000). AID 1345082; further: nearly all actives have a fitted effect of over 55% in size
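Cytotoxicity was measured by CellTiter-Glo ATP luminescence after 48 or 72 h compound exposure at 37 °C. Mouse NIH 3T3 fibroblasts were seeded at 400 cells/well and dosed by 23 nL pin transfer.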
HEK293 tox – HEK 293 cell cytotoxicity; HEK 293 viability, ATP luminescence (CellTiter-Glo), 48-72 h; Potency, µM (doses to about 115 µM), without a hit: at the top dose activity change, negative = cytotoxicity, usual class: inhibitors; actives 6.6% (n = 94,000); further: nearly all actives have a fitted effect of over 60% in size
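Read-out: CellTiter-Glo ATP luminescence. Cells: HEK 293, 250 cells/well. Exposure: 48 or 72 hr, 37 degree Celsius.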
GPT2 inhibitor – inhibitors of human GPT2 alanine aminotransferase; Q8TD30; Recombinant GPT2, coupled pyruvate oxidase/HRP Amplex Red fluorescence; Potency, µM (highest dose often 57.7 µM), inactives show at the highest dose activity change, negative = inhibition, usual class: inhibitors; actives 0.25% (n = 100,000); further: nearly all actives have a fitted effect of over 60% in size
Target sequence (Q8TD30 whole entry, looked up): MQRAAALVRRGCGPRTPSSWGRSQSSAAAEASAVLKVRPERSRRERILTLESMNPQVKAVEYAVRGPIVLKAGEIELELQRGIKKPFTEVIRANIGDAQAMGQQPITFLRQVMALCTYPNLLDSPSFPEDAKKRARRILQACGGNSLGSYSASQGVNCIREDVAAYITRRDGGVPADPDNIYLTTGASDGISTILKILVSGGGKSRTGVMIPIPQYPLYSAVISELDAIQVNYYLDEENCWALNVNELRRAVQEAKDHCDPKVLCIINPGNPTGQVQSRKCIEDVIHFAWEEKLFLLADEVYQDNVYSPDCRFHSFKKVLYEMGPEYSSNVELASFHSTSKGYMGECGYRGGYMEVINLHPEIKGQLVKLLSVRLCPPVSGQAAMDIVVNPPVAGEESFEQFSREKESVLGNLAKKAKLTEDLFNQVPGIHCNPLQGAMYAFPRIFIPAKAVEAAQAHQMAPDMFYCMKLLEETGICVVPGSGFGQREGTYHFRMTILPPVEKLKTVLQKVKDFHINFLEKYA
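GPT2 10ng/uL, a-KG 250uM, L-Ala 2mM, HEPES pH7.5 + 0.0001% Tween; 30 min RT. Then Amplex mix (PO/HRP/ThPP), 30 min RT dark, fluorescence. AOA 50uM used as positive control.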
Luciferase inh – inhibitors of firefly (Photinus pyralis) luciferase; Potency, µM (titrated, usually from 115 µM), actives largely listed as inhibitors; actives 2.5% (n = 76,000); purified P. pyralis luciferase, luminescence, biochemical; P08659; AID 1347043; further: nearly all actives have a fitted effect of over 65% in size
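Luminescence read by CCD imaging after purified firefly luciferase (10nM final) was added to substrate buffer holding 10uM D-luciferin and 10uM ATP, pH 7.5, pre-dosed with compound.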
* marks the source's active call; other numbers are inactive results; i = inactive; ? = inconclusive; · = no result given; [ ] = another dose, or the depositor's remark. Rows were chosen to be rich in hits. Some 10% of all compounds tested hit in one or more screens of this group. Unless noted, the call rests on the fitted dose curve; in most records, active means well fitted curve in the direction sought with a large enough effect; inconclusive means small, poorly fitted or top-dose-only effect, or another doubt; inactive means no such curve, though single readings can be large; an effect the other way counts as inactive or inconclusive. On the % scale 0 is the no-effect control and ±100 the full control effect; potency means the concentration at half of the fitted maximal effect.

SMILES | hNpr1 antagonist | 3T3 cytotox | HEK293 tox | GPT2 inhibitor | Luciferase inh
COc1ccc(-c2cc([C@H]3CN4CC[C@H]3C[C@@H]4CNS(=O)(=O)c3ccc(C)cc3)n(C)n2)cc1OC | 1% | 22µM* | 40µM* | ? | i
COc1ccc(CC(=O)N2CCN(CCn3nc4n(c3=O)CCCC4)CC2)cc1 | · | -13% | -1% | · | ·
CC[C@H]1CN2CC[C@H]1C[C@@H]2CNCc1ccc(-c2ccccc2)cc1 | -16%[70.6 µM] | 28µM* | 25µM* | -8%[88.5 µM] | i
Cn1cc(C(=O)N2[C@H]3CC[C@@H]2c2cnc(-c4ccc(F)cc4)nc2C3)cn1 | 0% | -23% | ? | i | i
COc1cc2c(cc1OC1CCCC1)NC(=O)C21CCN(c2ncc(C(C)C)cn2)CC1 | -2%[70.6 µM] | ? | ? | -8%[88.5 µM] | i
CC1=CC2/C=C(\C)CCCC(O)/C=C/C(=O)OC23C(=O)NC(CC(C)C)C3C1C (stereo unspecified) | · | · | · | 4%[27.3 µM] | ·
Cc1nc(-c2ccc(F)cc2)cc([C@H]2CN3CC[C@H]2C[C@@H]3CNC(=O)NCc2ccccc2)n1 | 2% | ? | ? | 4% | i
CCC(CC)c1cc([C@H]2CN3CC[C@H]2C[C@@H]3CNC(=O)c2ccco2)nc(-c2ccncc2)n1 | -2% | -10% | -4% | -10% | i
CCC(CC)c1cc([C@H]2CN3CC[C@H]2C[C@@H]3CNC(=O)Nc2cccc(C#N)c2)nc(-c2ccncc2)n1 | -16% | 79µM* | ? | -5% | i
Cc1nc(-c2cccs2)cc([C@H]2CN3CC[C@H]2C[C@@H]3CNS(C)(=O)=O)n1 | 1%[70.6 µM] | ? | ? | -13%[88.5 µM] | i
CC(C)[C@H]1C(=O)N[C@H](CO)Cc2c[nH]c3cccc(c23)N1C | · | · | · | 15µM* | ·
COc1ccc(CC(=O)N2CCN(CCCn3nc4n(c3=O)CCCC4)CC2)cc1 | · | -16% | -7% | · | ·
Cc1cc(C(=O)N2[C@H]3CC[C@@H]2c2cnc(-c4ccccc4)nc2C3)n[nH]1 | · | -30% | ? | i | ·
COc1cc2c(cc1Oc1ccccc1)NC(=O)C21CCN(Cc2nccn2C)CC1 | 1%[70.6 µM] | ? | 100µM* | 3%[88.5 µM] | i
O=C(NCc1ccc2c(c1)OCO2)[C@H]1CN2CCC1C[C@@H]2Cn1cc(-c2cccc(O)c2)nn1 (stereo partly specified) | 0% | -11% | ? | i | i
Cc1ccc(C(=O)NC[C@H]2C[C@@H]3CCN2C[C@@H]3c2cc(C3CCCCC3)nn2C)cc1 | -11%[70.6 µM] | 35µM* | ? | -1%[88.5 µM] | i
COc1ccccc1-c1cc([C@H]2CN3CC[C@H]2C[C@@H]3COC(=O)Nc2ccc(C(C)C)cc2)nc(C)n1 | -26% | ? | 5µM* | -3% | 18µM*
COc1cc2c(cc1OCC1CC1)NC(=O)C21CCN(C(=O)c2ccccc2)CC1 | 4%[70.6 µM] | ? | ? | -6%[88.5 µM] | i
Cn1nc(-c2ccccc2)cc1[C@H]1CN2CC[C@H]1C[C@@H]2CNC(=O)Nc1ccccc1 | 0%[70.6 µM] | 50µM* | 50µM* | 1%[88.5 µM] | i
Cn1cccc1CN1CCC2(CN[S+](=O)([O-])c3cccnc3O2)C1 (stereo unspecified) | · | i | i | i | ·
CCOC(=O)[C@H]1CN(C(=O)NCc2ccccc2)[C@]2(C)C(=O)N(CC(=O)N(C)C)c3ccccc3[C@H]12 | · | ? | i | -9%[27.3 µM] | ·
COc1cc2c(cc1OC1CCCC1)NC(=O)C21CCN(c2ncc(F)cn2)CC1 | -5%[70.6 µM] | 89µM* | 89µM* | -12%[88.5 µM] | i
N#Cc1cccc(NC(=O)NC[C@H]2C[C@@H]3CCN2C[C@@H]3CN2CCN(c3ccccc3)CC2)c1 | -16% | 22µM* | ? | -2% | i
O=C(O)COCC(=O)N1C[C@@H]2C[C@H](C1)c1ccc(-c3cc4ccccc4s3)c(=O)n1C2 | 3% | -9% | -8% | -16% | ?
CSCC(=O)Nc1ccc2n(c1=O)C[C@H]1C[C@@H]2CN(C(=O)COc2ccccc2)C1 | -3%[70.6 µM] | 79µM* | -14%[172 µM] | -1%[88.5 µM] | i
SMILES | hNpr1 antagonist | 3T3 cytotox | HEK293 tox | GPT2 inhibitor | Luciferase inh
COC[C@H]1CCCN1C[C@H]1CN2CC[C@H]1C[C@@H]2CNC(=O)c1ccc(N(C)C)cc1 | 0%[70.6 µM] | 71µM* | ? | i | i
Cn1cc(-c2cnc3[nH]cc(CC(=O)N4CCN(Cc5ccccc5)CC4)c3c2)cn1 | -8%[70.6 µM] | 40µM* | ? | -4%[88.5 µM] | ?
COc1cc2c(cc1Oc1ccccc1)NC(=O)C21CCN(C(=O)C(C)C)CC1 | 7%[70.6 µM] | -18%[138 µM] | ? | -5%[88.5 µM] | i
COc1ccc(-c2cn(C[C@H]3CC4CCN3C[C@@H]4C(=O)NCc3ccc4c(c3)OCO4)nn2)cc1 (stereo partly specified) | 0% | ? | ? | i | i
CCOC(=O)[C@H]1CN(C(=O)c2cc3ccccc3s2)[C@]2(C)C(=O)N(CC3CC3)c3ccccc3[C@H]12 | · | ? | ? | i | ·
O=C1NCCCCCCN[C@H]2CCCC[C@@H]12 | 0% | -12% | -1% | i | i
Cc1ccc(S(=O)(=O)NC[C@H]2C[C@@H]3CCN2C[C@@H]3CN2CCCCC2)cc1 | 4%[70.6 µM] | -23%[174 µM] | ? | 2%[88.5 µM] | i
COc1ccc2c(C)c(C(=O)N3CCC(C#N)(c4ccccc4)CC3)oc2c1 | -18% | ? | ? | -18% | i
O=C(NC1CCCCC1)OC[C@H]1C[C@@H]2CCN1C[C@@H]2c1cc(C2CCCC2)nc(-c2ccncc2)n1 | ? | ? | ? | -21% | i
CCC(CC)c1cc([C@H]2CN3CC[C@H]2C[C@@H]3CNC2CCN(C(C)=O)CC2)nc(-c2ccncc2)n1 | -8% | ? | 79µM* | i | i
CCOC(=O)[C@H]1CN(C(=O)CCc2ccccc2)[C@]2(C)C(=O)N(CCOC(C)=O)c3ccccc3[C@H]12 | · | -29% | 89µM* | · | ·
O=C(c1ccccc1)N1C[C@@H]2C[C@H](C1)c1ccc(-c3ccc(Cl)cc3)c(=O)n1C2 | -15%[70.6 µM] | 63µM* | ? | i | i
Cc1nc(-c2ccc(C(F)(F)F)cc2)cc([C@H]2CN3CC[C@H]2C[C@@H]3CNC(=O)C2CC2)n1 | 3% | ? | ? | 1% | i
Cc1nc(-c2ccccc2)cc([C@H]2CN3CC[C@H]2C[C@@H]3CNS(=O)(=O)Cc2ccccc2)n1 | -1% | 79µM* | 79µM* | i | i
COc1cc2c(cc1OCc1ccccc1)NC(=O)C21CCN(Cc2ccccn2)CC1 | 5%[70.6 µM] | 89µM* | 79µM* | i | i
